Only a selection was taken, and hits are over-represented in it overall.
Methyltransferases – Primary Screen for Target Class Profiling of Small Molecule Inhibitors of Methyltransferases; purified enzyme, MTase-Glo SAH luminescence; active compounds read low; calls only at 40 µM; 25,000 tested, 3.9% active; call rule not given here
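Each enzyme was assayed with SAM and its substrate. SAH formation detected by MTase-Glo luminescence; single-point 40 uM screen[…].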
The depositor's hits bear a star; i = inactive; + = active, no number; ! = not active in a repeat. % is set by controls: 0 for no effect and ±100 for the full control effect.

SMILES	Methyltransferases
CCC(C)NC(=O)c1cc2n(n1)CC(C)(C(=O)NC1CCCCCC1)N(C)C2=O (stereo not drawn)	i
Cc1ccc(CN2C(=O)c3nc4ccccc4n3CC2(C)C(=O)NC2CCCCCC2)cc1 (stereo not drawn)	i
Cc1ccc(CNC(=O)c2cc3n(n2)CC(C)(C(=O)NCc2ccccc2)N(C)C3=O)cc1 (stereo not drawn)	i
COc1cccc(CN2C(=O)c3cc(-c4ccccc4)nn3CC2(C)C(=O)NCc2ccccc2)c1OC (stereo not drawn)	i
CCCN1C(=O)c2c(C(=O)NCc3cccc(F)c3)ncn2CC1(C)C(=O)NCc1ccc(C)cc1 (stereo not drawn)	i
C=CCn1c(=O)c2ccc(C(=O)NC(C)CC)cc2n2c(=O)n(CC(=O)N(C)c3ccccc3)nc12 (stereo not drawn)	i
CCCC(=O)NCCc1c2n(c3ccc(OC)cc13)CCCc1ccccc1-2	+
O=C(NC1CCCCC1)c1ccc2c(=O)nc3c(-c4cccc(F)c4)n[nH]n3c2c1	i
CCCN1C(=O)c2ccccc2CC1(C)C(=O)NC1CCCCCC1 (stereo not drawn)	i
O=C(CCn1ccc2cc(S(=O)(=O)N3CCCCC3)ccc21)NCc1cccnc1	i
Cc1ccc2c(c1)c1c(n2CCc2ccc(C)nc2)CCN(C)C1	+
CCCn1c(=O)c2ccc(C(=O)NCC(C)C)cc2n2c(=O)n(CC(N)=O)nc12	i
CC(C)OCCCn1c(=O)c2ccccc2n2c(SCC(=O)Nc3ccccc3F)nnc12	i
CCCN1C(=O)c2c(C(=O)NCCc3ccc(OC)cc3OC)ncn2CC1(C)C(=O)NC1CCCC1 (stereo not drawn)	i
COc1ccc2nc([C@H]3CCN(Cc4cccnc4)C3)[nH]c2c1	i
Cc1[nH]c(/C=C2\C(=O)Nc3ccc(S(=O)(=O)N(C)c4cccc(Cl)c4)cc32)c(C)c1C(=O)N1CCN(C)CC1	+
CCCNc1ccc2ncc(-c3ccc4[nH]ncc4c3)n2n1	+
CC(C)NC(=O)c1ccc2c(=O)n(Cc3ccccc3)c3nn(CC(=O)Nc4ccccc4)c(=O)n3c2c1	i
CCc1cccc(NC(=O)Cn2nc3n(C(C)C)c(=O)c4ccc(C(=O)NC(C)C)cc4n3c2=O)c1	i
CCOc1ccc(CCN2C(=O)c3cc4ccc(OC)cc4n3CC2(C)C(=O)NC2CCCC2)cc1 (stereo not drawn)	i
COc1ccc(OC)c(S(=O)(=O)N2CCC3(CC2)CC(CC(=O)N(C)C)CCO3)c1 (stereo not drawn)	i
O=S(=O)(NCCn1cnc2ccccc21)c1cccc(Cl)c1	i
CC1(C(=O)NC2CCCCCC2)Cn2c(cc3sccc32)C(=O)N1Cc1ccccc1F (stereo not drawn)	i
COc1ccc(CNC(=O)CCc2nnc3n(CCCOC(C)C)c(=O)c4ccccc4n23)cc1	i
CC1c2cccn2CCN1C(=O)Nc1ccccc1 (stereo not drawn)	i
SMILES	Methyltransferases
COc1ccc(CCNC(=O)c2cc3n(n2)CC(C)(C(=O)NC2CCCC2)N(C)C3=O)c(OC)c1 (stereo not drawn)	i
Cc1ccccc1CN1C(=O)c2cc(C3CC3)nn2CC1(C)C(=O)NC1CCCCCC1 (stereo not drawn)	i
Cc1cc(F)ccc1NS(=O)(=O)c1cc2c(cc1Cl)n(C)c(=O)n2C	i
Cc1ccc(-c2noc(-c3cccc(S(=O)(=O)N4CCN(c5cc(C)ccc5C)CC4)c3)n2)cc1	i
Cc1cc2c(cc3n2CC(C)(C(=O)NC2CCCCCC2)N(CC(C)c2ccccc2)C3=O)o1 (stereo not drawn)	i
CSc1ccc(CCNC(=O)CCCn2ccc3cc(S(=O)(=O)N4CCCC4)ccc32)cc1	i
COc1ccc(OC)c(CCN2C(=O)c3cc4ccccc4n3CC2(C)C(=O)NC2CCCC2)c1 (stereo not drawn)	i
CCC(C)Nc1nc2c(S(=O)(=O)c3ccc(C(C)C)cc3)nnn2c2ccccc12 (stereo not drawn)	i
OC1COC(OCC2OC(OCCc3ccccc3)C(O)C(O)C2O)C(O)C1O (stereo not drawn)	+
COc1ccc2cc3n(c2c1)CC(C)(C(=O)NC1CCCCC1)N(CCN1CCN(C)CC1)C3=O (stereo not drawn)	i
CC1(C(=O)NC2CCCCCCC2)Cc2ccccc2C(=O)N1C1CCCCCC1 (stereo not drawn)	i
C=CC1C(O[C@@H]2O[C@H](CO)[C@@H](O)[C@H](O)[C@H]2O)OC=C(C(=O)OC)C1Cc1nccc2c1[nH]c1ccccc12 (stereo partly drawn)	i
COc1cccc(CN2C(=O)c3cc4sccc4n3CC2(C)C(=O)NC2CCCC2)c1OC (stereo not drawn)	i
CC1(C(=O)NC2CCCCCCC2)Cn2c(cc3ccccc32)C(=O)N1CCN1CCOCC1 (stereo not drawn)	i
C[C@@H](Oc1cc(-c2cnn(C3CCNCC3)c2)cnc1N)c1c(Cl)ccc(F)c1Cl	+!
COc1cc2nc(-c3ccc(N4CCN(C)CC4)cc3)nc(NCCN3CCOCC3)c2cc1OC	i
Cc1cc(NC(=O)c2cccc(NC(=O)/C=C/CN(C)C)c2)ccc1Nc1nccc(-c2cccnc2)n1	+
CCC(C)NC(=O)Cn1nc2n(C(C)C)c(=O)c3ccc(C(=O)NC4CCCCC4)cc3n2c1=O (stereo not drawn)	i
CN1C(=O)c2cc(C(=O)NCc3ccc4c(c3)OCO4)nn2CC1(C)C(=O)NC1CCCCC1 (stereo not drawn)	i
CC1CCC(NC(=O)C2(C)Cn3c(cc4sccc43)C(=O)N2Cc2ccc(F)cc2)CC1 (stereo not drawn)	i
COc1cc(/C=C2\CCCN([C@@H](C)c3ccc(F)cc3)C2=O)ccc1-n1cnc(C)c1	+
COc1cc(/C=C/C(=O)O[C@H]2[C@H](OC(=O)/C=C/c3cc(OC)c(O)c(OC)c3)O[C@H](CO[C@@H]3O[C@H](CO)[C@@H](O)[C@H](O)[C@H]3O)[C@@H](O)[C@@H]2O)ccc1O	+
COc1ccc(OC)c(NC(=O)N2Cc3c(sc4c3CCCC4)-n3cccc3C2c2ccc(F)cc2)c1 (stereo not drawn)	i
Cc1ccc(NC(=O)CSc2nnc3n(CCc4ccccc4)c(=O)c4ccccc4n23)cc1C	i
CCCn1c(=O)c2cc(Cl)ccc2n2c(SCc3cccc(C)c3)nnc12	i
SMILES	Methyltransferases
O=C(Cn1nc2nc(Nc3ccc(F)cc3)ccn2c1=O)NCc1ccc2c(c1)OCO2	i
CCC1c2ccc(C)n2CCN1C(=O)Nc1ccc(Cl)cc1 (stereo not drawn)	i
Nc1ncnc2c1ncn2[C@H]1O[C@@H](C(=O)N2CCN(CC(=O)Nc3cccc4c3CNC4=O)CC2)[C@H](O)[C@@H]1O	+
CC1CCC(NS(=O)(=O)c2ccc3c(c2)n(C)c(=O)n3C)CC1 (stereo not drawn)	i
CCOC(=O)c1cc2n(n1)CC(C)(C(=O)NC1CCC(C)CC1)N(Cc1ccc(OCC)cc1)C2=O (stereo not drawn)	i
COc1ccc(-c2cnc3[nH]cc(CC(=O)Nc4ccc(C(F)(F)F)cc4)c3c2)cc1	i
CC(=O)NC(Cc1c[nH]c2ccccc(=O)c12)C(=O)O (stereo not drawn)	+
CN(CC(=O)N(Cc1ccc(C2CCCCC2)cc1)c1ccc(C(=O)O)cc1)S(=O)(=O)c1c(F)c(F)c(F)c(F)c1F	+
C[C@](N)(Cc1ccc(O)c(O)c1)C(=O)O	+
